Calls of active or inactive are those of the source. Cut-off read from the data, not from the text of the source, unless noted: active = inhibition above about 36%; inactive = the rest.
Tests used:
[1] = test system: transactivating tegument protein VP16 (Human herpesvirus 1); assay: VP16 transactivation reporter inhibitors, counter-screen for SRC2 inhibitor project, cell-based, luminescence, single concentration (AID 652007); conditions: cell-based VP16 transactivation luciferase reporter, at 8.9 µM, hits give high values
[2] = target: Nuclear receptor coactivator 2 (Homo sapiens) (UniProt Q15596); assay: SRC2 coactivator transcriptional activity inhibitors, confirmation, cell-based, luminescence, HEK293, triplicate (AID 652008;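 active = mean inhibition above 46.5%, the solvent-only control mean plus 3 SD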;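 note: 0% = DMSO-treated cells and 100% = Gossypol at 36 µM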); conditions: HEK293 GAL4-SRC2 luciferase reporter, at 8.9 µM, hits give high values
Chain of Nuclear receptor coactivator 2 (Homo sapiens) (Q15596 whole entry, looked up, the tested form may be a part): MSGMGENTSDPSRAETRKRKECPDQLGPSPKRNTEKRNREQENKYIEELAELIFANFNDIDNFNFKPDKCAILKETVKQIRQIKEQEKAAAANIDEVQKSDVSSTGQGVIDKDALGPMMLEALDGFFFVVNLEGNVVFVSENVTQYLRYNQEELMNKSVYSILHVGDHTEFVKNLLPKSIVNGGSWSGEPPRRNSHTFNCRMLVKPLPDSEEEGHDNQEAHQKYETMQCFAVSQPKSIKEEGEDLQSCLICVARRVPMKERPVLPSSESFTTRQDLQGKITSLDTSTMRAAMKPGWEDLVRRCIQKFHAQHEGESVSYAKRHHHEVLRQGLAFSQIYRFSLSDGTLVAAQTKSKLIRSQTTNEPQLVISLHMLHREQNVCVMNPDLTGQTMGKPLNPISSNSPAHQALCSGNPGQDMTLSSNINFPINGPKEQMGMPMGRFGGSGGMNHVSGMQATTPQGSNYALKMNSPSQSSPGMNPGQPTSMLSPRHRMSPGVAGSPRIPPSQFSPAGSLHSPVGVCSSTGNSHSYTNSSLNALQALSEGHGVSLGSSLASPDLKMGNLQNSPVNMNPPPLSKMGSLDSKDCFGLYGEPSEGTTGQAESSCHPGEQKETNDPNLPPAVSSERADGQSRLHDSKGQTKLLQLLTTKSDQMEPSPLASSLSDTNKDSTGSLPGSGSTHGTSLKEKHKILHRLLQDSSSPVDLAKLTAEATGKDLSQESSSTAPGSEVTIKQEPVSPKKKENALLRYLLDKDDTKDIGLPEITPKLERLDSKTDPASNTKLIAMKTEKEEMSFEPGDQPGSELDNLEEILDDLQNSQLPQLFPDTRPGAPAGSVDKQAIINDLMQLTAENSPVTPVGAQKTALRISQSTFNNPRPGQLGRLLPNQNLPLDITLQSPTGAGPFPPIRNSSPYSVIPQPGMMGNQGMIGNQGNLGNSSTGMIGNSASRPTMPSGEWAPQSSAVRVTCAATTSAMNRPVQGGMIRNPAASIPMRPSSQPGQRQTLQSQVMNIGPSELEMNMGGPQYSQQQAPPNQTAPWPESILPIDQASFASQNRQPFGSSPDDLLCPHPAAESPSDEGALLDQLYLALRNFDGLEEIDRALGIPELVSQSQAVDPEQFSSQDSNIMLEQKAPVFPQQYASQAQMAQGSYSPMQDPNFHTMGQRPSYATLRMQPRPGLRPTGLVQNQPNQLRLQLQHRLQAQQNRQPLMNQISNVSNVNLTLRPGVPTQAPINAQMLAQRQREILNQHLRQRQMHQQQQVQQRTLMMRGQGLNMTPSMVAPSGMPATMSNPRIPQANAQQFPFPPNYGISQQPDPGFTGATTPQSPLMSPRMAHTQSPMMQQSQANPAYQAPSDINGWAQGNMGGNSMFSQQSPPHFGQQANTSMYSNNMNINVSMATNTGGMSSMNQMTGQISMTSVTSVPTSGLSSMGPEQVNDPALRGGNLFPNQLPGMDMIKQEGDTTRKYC

SMILES	inhibition [1]	inhibition [2]
Cc1onc(-c2ccccc2Cl)c1C(=O)N1CCC(Cc2ccccc2)CC1	9.05% (inactive)	10.1% (inactive)
Cc1ccc(NC(=O)CCN2CCCCC2)cc1	-25% (inactive)	32.5% (inactive)
N#Cc1ccc(-c2ccc(OCC(=O)Nc3cccnc3)cc2)cc1	-9.35% (inactive)	52.6% (active)
COc1ccc(OC)c(NC(=O)CCCc2ccccc2)c1	-5.12% (inactive)	-20.9% (inactive)
CC(OC(=O)C1=COCCO1)C(=O)Nc1ccc(Cl)cn1 (centres undefined)	-6.28% (inactive)	-20.4% (inactive)
O=C(c1ccc(Cl)cc1)C(CN1CCCCC1)c1ccccc1 (centres undefined)	32.9% (inactive)	57.8% (active)
NC(Cc1ccc(Cl)cc1)c1csc(NC(=O)NCC2CCCCC2)n1 (centres undefined)	-2.01% (inactive)	3.16% (inactive)
COc1ccc(CCNc2oc(Cc3cccc4ccccc34)nc2C#N)cc1OC	-7.8% (inactive)	7.3% (inactive)
Cc1cc(C(=O)COC(=O)c2ccc(O)cc2O)c(C)n1-c1ccc(OC(F)F)cc1	12.6% (inactive)	35.1% (inactive)
N#CCCN(C(=O)CCl)c1cccc(Cl)c1	28.7% (inactive)	62.8% (active)
O=S(=O)(c1cccc2cnccc12)N1CCNCC1	5.01% (inactive)	48.1% (active)
COc1ccc(-c2nc(NC(=O)C3CC(=O)N(c4ccc5c(c4)OCCO5)C3)sc2C)cc1 (centres undefined)	-6.3% (inactive)	50.7% (active)
O=C(CCCN1C(=O)/C(=C/c2ccccc2Cl)SC1=S)NCCCN1CCOCC1	33.6% (inactive)	45.9% (inactive)
CCOc1cc(NC(=S)NCc2ccco2)c(OCC)cc1NC(=O)CC	-10.4% (inactive)	-9.88% (inactive)
O=C(OC12CCCN(C1)/C(=C/c1ccncc1)C2)c1ccc(Cl)cc1 (centres undefined)	-7.98% (inactive)	25.9% (inactive)
COc1cc(C(O)c2nc(-c3ccncc3)cs2)ccc1F (centres undefined)	4.64% (inactive)	20.8% (inactive)
COc1ccc2nc(NC(=O)C3CCN(S(=O)(=O)c4cccc5nsnc45)CC3)sc2c1	39.9% (active)	52.5% (active)
CC1CCCC(C)N1C(=O)c1cccc2c1-c1ccccc1/C2=N/O (centres undefined)	-10.5% (inactive)	8.15% (inactive)
Nc1nc(CCl)nc(Nc2ccccc2)n1	-25.1% (inactive)	8.83% (inactive)
CC(c1ccccc1)N1CCN(C(=O)CCl)CC1 (centres undefined)	17.4% (inactive)	43.9% (inactive)
Cn1nnnc1Sc1ncnc2scc(-c3ccc(Cl)cc3)c12	18.1% (inactive)	42.2% (inactive)
COc1cc(NC(=O)COC(=O)c2[nH]c(C)c(C(C)=O)c2C)cc(OC)c1	9.16% (inactive)	15.2% (inactive)
COc1cc2[nH]c(=O)n(CCCCCC(=O)NCCCN3CCCC3=O)c(=O)c2cc1OC	7.78% (inactive)	-9.47% (inactive)
CC(C)c1nc(N2CCOCC2)c(C#N)c2c1CCC2	-15.7% (inactive)	4.3% (inactive)

SMILES	inhibition [1]	inhibition [2]
Cc1ccc(C2CC(c3cccs3)=NN2C(=O)CCl)cc1 (centres undefined)	6.45% (inactive)	38.9% (inactive)
O=C(CCl)N(c1ccccc1)c1ccccc1	9.78% (inactive)	44.2% (inactive)
COc1ccc(CN2CCN(Cc3ccc(C(F)(F)F)cc3)CC2)cc1	10.7% (inactive)	22.6% (inactive)
Cc1ccc(Cn2ccc(=O)c(OCc3c(Cl)cccc3Cl)c2C)cc1	11.9% (inactive)	13.3% (inactive)
O=C(COC(=O)c1cc(S(=O)(=O)N2CCOCC2)ccc1F)NCc1ccc2c(c1)OCO2	-10.1% (inactive)	-5.62% (inactive)
COc1ccc(NC(=O)C2(C)Cc3c(-c4cccc(NC(C)=O)c4)ccnc3O2)cc1 (centres undefined)	-10.6% (inactive)	1.6% (inactive)
COc1ccc(CN2C[C@H](Cc3ccccc3)[C@@H](CC(=O)Nc3ccccc3)C2=O)cc1	-10.9% (inactive)	1.81% (inactive)
CC(C)N(C(=O)[C@H]1C[C@H](CC(=O)NCCc2ccccn2)C(=O)N2CCc3c([nH]c4cc(-c5ccco5)ccc34)[C@]12C)C(C)C	-4.18% (inactive)	-6.81% (inactive)
COc1cccc(-c2nc(-c3ccccn3)no2)c1	-20.4% (inactive)	24.9% (inactive)
CCCCn1c(CCC)nc([N+](=O)[O-])c1Sc1ccc(Cl)cn1	13.2% (inactive)	20.7% (inactive)
CCOc1ccc(N2CC(C(=O)Nc3ccc4c(c3)OCCO4)CC2=O)cc1 (centres undefined)	-5.36% (inactive)	-6.17% (inactive)
O=S1(=O)CCS(=O)(=O)C1c1ccccc1	15.8% (inactive)	-3.12% (inactive)
O=C(NCC1COc2ccccc2O1)c1cccc(S(=O)(=O)N2CCN(c3ccccc3)CC2)c1 (centres undefined)	-4.6% (inactive)	5.11% (inactive)
CCOc1ccc(-c2nc(CSCC(=O)NCc3ccco3)c(C)o2)cc1	-11.2% (inactive)	37% (inactive)
Cc1ccc(N(C(=O)CCl)C(C(=O)NC2CCCCC2)c2cccnc2)cc1C (centres undefined)	55.2% (active)	61.7% (active)
CC(=O)Nc1ccc(NC(=O)c2cc(=O)c3ccccc3o2)cc1	-12.5% (inactive)	-8.33% (inactive)
CCOc1ccc(NC(=S)C(C#N)=C2N(C)c3ccccc3N2C)cc1	-4.65% (inactive)	-15.8% (inactive)
O=C(CCl)Nc1ccccc1C(=O)NCc1ccccc1	0.94% (inactive)	42.9% (inactive)
COCCN=C1Sc2nc3c(C)cccc3cc2CN1Cc1ccco1	-12% (inactive)	4.64% (inactive)
Cc1ccc(C)c(OCc2ccc(C(=O)Nc3ccc([N+](=O)[O-])cn3)o2)c1	8.86% (inactive)	35.9% (inactive)
O=S(=O)(C/C(=C/CO)S(=O)(=O)c1ccccc1)c1ccccc1	79.3% (active)	67% (active)
NNC(=O)c1[nH]c2ccc(Br)cc2c1-c1ccccc1	-11.1% (inactive)	-1.32% (inactive)
COc1cc(NC(=O)CSCC(=O)Nc2cccc(C(F)(F)F)c2)c(Cl)cc1Cl	5.02% (inactive)	5.14% (inactive)

— PubChem BioAssay
